Data on twelve molecules can be found in PubChem BioAssay (NCATS).

Results filed as inconclusive are left out. Activity calls are given as the source filed them. The call rests on the fitted dose curve; in most records, active means well fitted cell-killing curve with a large enough effect; inconclusive means small, poorly fitted or top-dose-only effect; inactive means flat fitted curve, though single readings scatter. Peptide text beside a SMILES is read from it.
On the % scale 0 is the no-effect control and ±100 the full control effect; potency means the concentration at half of the fitted maximal effect.

This test can be described thus: Cell Viability - LYMP2-026 (AID 989). Further: nearly all actives have a fitted effect of over 50% in size. As to conditions: LYMP2-026 lymphoblastoid cell viability, qHTS; series mostly up to 92.2 µM; activity change, negative = cytotoxic: at the top concentration. The text has this: NIH Chemical Genomics Center [NCGC]
NIH Molecular Libraries Screening Centers Network [MLSCN]
National Institutes of Environmental Health Sciences [NIEHS]
National Toxicology Program [NTP]
We have developed a 1536-well cell-based assay for quantitative high throughput screening (qHTS) against a number of cell lines to determine in vitro cytotoxicity of small molecules. This particular assay uses a human lymphoblastoid cell line (LYMP2-026) purchased from Coriell Institute for Medical Research.
NCGC Assay Protocol Summary:
The CellTiter-Glo luminescent cell viability assay (Promega) is a homogeneous method to measure the number of viable cells in culture. The end point readout of this assay is based on quantitation of intracellular ATP, an indicator of metabolic activity, using the luciferase reaction. Luciferase catalyzes the oxidation of beetle Luciferin to oxyluciferin and light in the presence of ATP. The luminescent signal is proportional to amount of ATP present.
Using the CellTiter-Glo luminescent cell viability assay, the amount of cellular ATP was measured in the lymphoblastoid cell line with complete culture medium following compound treatment for 24 hours. The assay was performed in opaque white Kalypsys 1536-well plates. In the screen, tetraoctylammonium bromide was used as positive control. Library compounds were measured for their ability to cause acute toxicity in the cell line, as reflected by a decrease in intracellular ATP levels, in a concentration-dependent manner. […] AC50 values were determined from concentration-response data modeled with the standard Hill equation.
qHTS protocol for CellTiter Glo lymphoblastoid cellular assay
[Step] [Parameter] [Value] [Description]
1. Reagent; 5 uL; 2500 lymphoblastoid cells/well
2. Time; 5 hr; 37 C incubation
4. Controls; 23 nL; Tetraoctylammonium bromide 6.4pM to 92 uM
5. Time; 24 hr; 37 C incubation
6. Reagent; 5 uL; CellTiter Glo reagent
7. Time; 30 min; Room Temperature
8. Detection; Luminescence; Viewlux plate reader
Keywords: cell viability, cytotoxicity, lymphoblastoid cell line, luminescence, NTPHTS, NTPHTS_NCGC, NIEHS, DSSTox, MLSMR, MLSCN, NIH Roadmap, qHTS, NCGC
Background: In qHTS, concentration-response curves come from the screen itself.
On to `CS(=O)(=O)OCCCCOS(C)(=O)=O`, for which the Potency entry was “inactive”.

On to `CCCCC(CC)COC(=O)C(C#N)=C(c1ccccc1)c1ccccc1` (configuration not stated), for which the “activity change, negative = cytotoxic” value was -19.1% (inactive).

For `COc1c2occc2cc2ccc(=O)oc12`, the “activity change, negative = cytotoxic” value is -6.46% (inactive).

For `COC(=O)[C@H](Cc1ccccc1)NC(=O)[C@@H](N)CC(=O)O` (H-Asp-Phe-OMe), the “activity change, negative = cytotoxic” value was 4.3% (inactive).

On to `CCCc1cc(=O)[nH]c(=S)[nH]1`, for which the “activity change, negative = cytotoxic” value was -3.64% (inactive).

Consider `c1ccc2[nH]c(-c3cscn3)nc2c1`, for which the “activity change, negative = cytotoxic” value is -8.48% (inactive).

In the case of `NS(=O)(=O)c1cc(C(=O)O)c(NCc2ccco2)cc1Cl`, the “activity change, negative = cytotoxic” value was 0.65% (inactive).

Turning to `CN(C)c1ccc2nc3ccc(=[N+](C)C)cc-3sc2c1`, the Potency was 7.94 µM (active).

With `Nc1ccc(S(N)(=O)=O)cc1`, the “activity change, negative = cytotoxic” value is 4.55% (inactive).

As to `CC(=O)Nc1ccc(O)cc1`, the “activity change, negative = cytotoxic” value was -4.91% (inactive).

For `CCc1nc(N)nc(N)c1-c1ccc(Cl)cc1`, the “activity change, negative = cytotoxic” value is -17% (inactive).

As for `Cc1ccc(C)c(OCCCC(C)(C)C(=O)O)c1`, the “activity change, negative = cytotoxic” value was -8.8% (inactive).
